Results filed as inconclusive are left out. A call without a number means that no potency is given here. Calls of active or inactive are those of the source. The call rests on the fitted dose curve; in most records, active means well fitted inhibition curve with a large enough effect in the repeat runs; inconclusive means weak or mixed curves; inactive means flat fitted curve, though single readings scatter.
Test: qHTS assay to identify small molecule HDAC inhibitors (AID 1259364); further: nearly all actives have a fitted effect of over 45% in size
Conditions: HCT-116 HDAC-Glo I/II luminescence, 2 h; series mostly up to 92.4 µM
Description: U.S. Tox21 Program National Center for Advancing Translational Sciences [NCATS] NIH Chemical Genomics Center [NCGC] U.S. Environmental Protection Agency [EPA] National Institutes of Environmental Health Sciences [NIEHS] National Toxicology Program [NTP] U.S. Food and Drug Administration [FDA] Tox21 Assay Overview: Histone deacetylases (HDACs) are a group of epigenetic enzymes that regulate gene expression by histone deacetylation. HDACs are capable of introducing epigenetic modifications and such aberrations contribute to the onset and progression of several human diseases, thus making HDACs a popular therapeutic target. For identifying endogenous class I/II HDAC inhibitors a homogenous, luminogenic HDAC I/II cell based assay was used to measure the relative activity of class I and II HDACs from cells. Wild type HCT-116 cells were used to screen Tox21 libraries for identifying class I/II HDAC inhibitors.
Tox21 Assay Protocol Summary: HCT-116 cells were dispensed at 1,500 per well in 5uL of culture medium into white solid bottom 1536-well plates (Greiner Bio-One, Monroe, NC) using a Multidrop Combi (Thermo Scientific, Waltham, MA) dispenser. The assay plates were incubated at 37 C and 5% CO2 for an overnight, and then 23nL of compounds dissolved in DMSO and positive control were transferred using a Pintool station (Wako, San Diego, CA). The assay plates were incubated at 37C and 5% CO2 for 2hr. After compound treatment, 4uL of HDAC-Glo reagent (Promega Corporation, Madison, WI) was added to each well of the assay plates using Flying Reagent Dispenser (FRD, Aurora Discovery, San Diego, CA) and incubated the assay plates at room temperature for 30min. The luminescence signal was quantified using a ViewLux plate reader (Perkin Elmer, Shelton, CT).
Potency means the concentration at half of the fitted maximal effect.

SMILES | Potency
OC[C@@H](O)[C@@H](O)CO | inactive
COc1ccc(-c2coc3cc(O)ccc3c2=O)cc1 | 1.54 µM (active)
COC1=C(OC)C(=O)C(CCCCCCCCCCO)=C(C)C1=O | inactive
C=C(C)c1cccc(C(=C)C)c1 | inactive
C=CCn1c(=O)n(CC=C)c(=O)n(CC=C)c1=O | inactive
O=C1c2ccccc2C(=O)N1SC1CCCCC1 | inactive
CC1=Nc2ccccc2C1(C)C | inactive
C#C[C@]1(O)CC[C@H]2[C@@H]3[C@H](C)CC4=C(CCC(=O)C4)[C@H]3CC[C@@]21C | inactive
CCCCC/C=C\C/C=C\CCCCCCCC(=O)O | inactive
S=C([S-])NCCNC(=S)[S-].S=C([S-])NCCNC(=S)[S-].[Mn+2].[Zn+2] | inactive
CCCC1CCC(=O)CC1 | inactive
COc1ccc2cc1Oc1ccc(cc1)C[C@H]1c3c(cc4c(c3Oc3cc5c(cc3OC)CCN(C)[C@@H]5C2)OCO4)CCN1C | inactive
CN1CCCCC1CCN1c2ccccc2Sc2ccc(S(C)=O)cc21 (stereo not given) | inactive
O=C(O)c1cc(=O)c2ccccc2o1 | inactive
Cc1nc(-c2ccc(Cl)cc2)oc1COC(C)(C)C(=O)O | inactive
C#CC1(O)CC[C@H]2[C@@H]3CCC4=CCCC[C@@H]4[C@H]3CC[C@@]21C (stereo not given in full) | inactive
Cc1cccc2cccnc12 | inactive
C=Cc1ccccc1C=C | inactive
CC(C)=CCNc1ncnc2c1ncn2[C@@H]1O[C@H](CO)[C@@H](O)[C@H]1O | inactive
CC(CO)Oc1ccccc1 (stereo not given) | inactive

SMILES | Potency
O=C1NC(=O)[C@@H]2CC=CC[C@H]12 | inactive
C=CC(C)(CCC=C(C)C)OC=O (stereo not given) | inactive
CCCCNS(=O)(=O)c1ccc(C)cc1 | inactive
CC(C)(C)c1ccc(C(O)CCCN2CCC(C(O)(c3ccccc3)c3ccccc3)CC2)cc1 (stereo not given) | inactive
CCOC(=O)Cn1cccc1-c1nc(-c2ccc(OC)cc2)c(-c2ccc(OC)cc2)s1 | inactive
COc1cccc(OC)c1C(=O)O | inactive
Oc1c(I)cc(Cl)c2cccnc12 | inactive
CCCCCc1ccc(Cl)cc1 | inactive
O[C@@H]([C@H](O)[C@H](O)CBr)[C@H](O)CBr | inactive
COc1ccc2c(c1)c(CC(=O)OC/C=C(\C)CC/C=C(\C)CCC=C(C)C)c(C)n2C(=O)c1ccc(Cl)cc1 | inactive
CCCCC(CC)CN1CN(CC(CC)CCCC)CC(C)(N)C1 (stereo not given) | inactive
Cc1cc(C(C)(C)C)cc(C)c1CC1=NCCN1 | inactive
COc1c(C)c2c(c(O)c1C/C=C(\C)CCC(=O)OCCN1CCOCC1)C(=O)OC2 | inactive
OC12N=C(c3ccccc3)SC1Cc1cc(Cl)ccc12 (stereo not given) | 27.3 µM (active)
CCN1C(=O)c2ccccc2C1Nc1ccc(OCCN2CCCCC2)cc1 (stereo not given) | inactive
ClCCl | inactive
O=S(=O)(O)c1ccccc1/C=C/c1ccc(-c2ccc(/C=C/c3ccccc3S(=O)(=O)O)cc2)cc1 | inactive
Cc1c(N)cccc1C(F)(F)F | inactive
Cc1cc(=O)oc2cc(O)cc(O)c12 | inactive
O=S(=O)(O)c1ccc(N=Nc2c(O)ccc3ccccc23)cc1 | 0.686 µM (active)
